Hit rate of the full screen: of about 48,000 compounds, about 13,000 (27%) showed an effect of 50% or more. The list shows a part of the results.
What follows are molecules tested on Wolbachia pipientis (assay: Anti-Wolbachia Cell-Based Screen). Details: 5 µM.
Assay type: functional
Parameters: scale not given: in the data most compounds retested in dose-response had high values

Structure (SMILES) | Percent Effect [%]
CCN(CC(F)(F)F)C(=O)C1CCCN(Cc2ccno2)C1 (centres undefined) | -5.798
CCC(CC)(CNC(=O)OC(C)(C)C)NC(=O)C1CCCO1 (centres undefined) | -2.751
NCC1Cc2cc(F)cc(-c3cnccn3)c2O1 (centres undefined) | -7.505
COc1ccc(NC(C)C(=O)N2CCN(c3ccccc3)CC2)cn1 (centres undefined) | 11.01
O=C(Cn1cccn1)N1CCC(Oc2ccc(C(F)(F)F)cn2)CC1 | 107
Cc1ncsc1C(=O)N1CCCC(c2nccn2Cc2cscn2)C1 (centres undefined) | -18.71
COCCN1Cc2ccccc2C2(CCN(S(C)(=O)=O)CC2)C1 | 109.9
CCN(CC1CCOCC1)C(=O)Cn1ccccc1=O | -19.1
CC1CN(C(=O)Nc2cc(C(F)(F)F)c[nH]c2=O)CCO1 (centres undefined) | 83.43
COc1ccccc1NC(=O)Cc1c(C)nc2c(c1C)c(=O)[nH]n2C | -0.4507
CC(Cn1ccnc1)NCc1nncn1C1CCCCC1 (centres undefined) | -17.23
COCCO[C@H]1CCN(C(=O)c2ccno2)[C@H]1Cc1cnn(C)c1 | -8.767
CC[C@@]1(O)CCN(c2ncc(Cl)cc2C(F)(F)F)C[C@H]1O | -3.293
CCOC(=O)C1CC2(CCCCC2)N2CCC(=O)N12 (centres undefined) | 121.9
Cc1ncccc1CNCC1CCN(CC(O)c2ccccc2)CC1 (centres undefined) | 6.479
Cl.Fc1ccccc1CNc1ccnc(C2CCNCC2)c1 | 96.16
OC1CCN(Cc2ccc(CNc3ccc(Cl)cn3)cc2)CC1 | -3.648
Cc1cc(C(=O)NCc2ccccn2)no1 | 0.7911
CCNC(=O)N1CCC2(CC1)CCn1c(-c3ccccc3)cnc12 | -10.02
COC(=O)NCCCn1ccnc1-c1ccccc1 | 181.6
Fc1ccc(CN2CCOCC3(CCN(Cc4nccs4)C3)C2)cc1.O=C(O)C(F)(F)F.O=C(O)C(F)(F)F (centres undefined) | 2.438
O=C(O)C(F)(F)F.O=C(O)C(F)(F)F.c1cc(CN2CCCC3(COCCN(Cc4c[nH]nn4)C3)C2)cs1 (centres undefined) | -3.228
COCC1CCCN(C(=O)c2ccccc2NCc2cccnc2)C1 (centres undefined) | 97.72
Cc1cnc2n1CCN(C)C21CCN(C(=O)CC(C)C)CC1.O=C(O)C(F)(F)F | 6.371
CN1CCOC[C@H]1c1nc(-c2ccccc2)c[nH]1 | 1.409

Structure (SMILES) | Percent Effect [%]
Cc1nc(N2CCCC2C(=O)NCc2ccsc2)nc2ccccc12 (centres undefined) | -0.4338
CCOCC1(CNCc2cc(O)c3cc(C)ccc3n2)CC1 | 1.355
c1ccc(C2(NCC3CNc4ccnn4C3)CCC2)cc1 (centres undefined) | 81.61
COCC1CN(C(=O)Nc2cc(C(F)(F)F)ccc2F)CCO1 (centres undefined) | -13.47
CCOC1CCN(C(=O)NCCc2ccn(-c3ccccc3)n2)CC1 | 152.6
CCC(Nc1nnnn1-c1ccccc1)C(=O)NCc1ccsc1 (centres undefined) | 4.065
O=C(N1CCCC1)N1C[C@H]2CC[C@@]3(N=C(c4ccccc4)NC3=O)[C@H]2C1 | -1.269
Cc1ncccc1C(=O)NC1CC(=O)N(CC(F)(F)F)C1 (centres undefined) | -0.2034
Nc1nc2c(c(N3CCSCC3)n1)CCN(Cc1ccccn1)CC2 | 1.858
CCn1cnnc1C1CCCN(C(=O)COc2ccc(Cl)cc2)C1 (centres undefined) | 6.691
Cn1cc(-c2cc(C(F)F)n3nc(CCC(=O)O)nc3n2)cn1 | 133.7
Cn1cc(C2(C)CN(C(=O)COc3ccccc3F)CCO2)cn1 (centres undefined) | -6.052
O=C(N[C@@H]1CNCCC[C@H]1O)c1ccc(OCCN2CCOCC2)cc1 | 0.8179
Cc1nc(COCc2nc3c(o2)CN(C(=O)c2ccoc2)C3)cs1 | 0.193
CCn1ccnc1CN1CCN(C(C)C(=O)N2CCCCCC2)CC1 (centres undefined) | 83.63
COc1cc(CO)ccc1OCc1nc(C(C)C)no1 | -5.276
Cn1ccnc1CCNS(=O)(=O)c1cccnc1 | 3.045
COCC(=O)N1CCOC(c2ccc(N(C)C)cn2)C1 (centres undefined) | 108.5
CCOC(=O)N1CCc2ccccc2C12CCNCC2.Cl | 93.5
COc1c(C2CCCN2C(=O)c2sccc2C#N)c(C)nn1C (centres undefined) | -24.73
CCN(CC1CN(Cc2ncc(C)o2)CCO1)c1cccnn1 (centres undefined) | 0.3637
CCS(=O)(=O)N1C[C@@H](O)[C@H](N(C)Cc2ccc(F)cc2)C1 | 127.5
COc1cc(C(=O)NCCc2ccc(OC)c(OC)c2)on1 | -10.92
COCCN1C[C@H]2CN(Cc3cccc(OC)c3)CCN2C1=O | -3.935
Cc1noc(CCCC(=O)N(CCC(=O)O)Cc2ccc(F)c(F)c2)n1 | 101.8

Structure (SMILES) | Percent Effect [%]
CCc1nc(CN2CCCN(C(=O)C3CCOC3)CC2)cs1 (centres undefined) | 3.952
N#Cc1cccnc1NCc1ccc(S(=O)(=O)NCC2CCCO2)cc1 (centres undefined) | 8.527
Oc1cccc(-c2cc(CC3(N(CC4CC4)CC4CC4)COC3)no2)c1 | 2.791
CCc1nnsc1C(=O)N1CCCC(COc2ccc(F)cc2)C1 (centres undefined) | -1.511
Cc1nn(C(C)C)c(C)c1S(=O)(=O)Nc1cccc(F)c1 | 2.276
Cc1ccccc1C(=O)N1CC(C(=O)NCC2CC2)C2(CCOCC2)C1 (centres undefined) | -6.965
COCC1COCCC12CCN(C(=O)CC1=CCCCC1)CC2 (centres undefined) | -25.41
Cn1ncc(N2CCOC(CCNC(=O)N3CCCCC3)C2)cc1=O (centres undefined) | 104.2
O=C(c1ccc[nH]1)N1CCC2(CC1)COCCN(c1nccs1)C2 | 4.422
CN(CCCc1n[nH]c(N)c1C#N)C(=O)NC1CC1 | 0.449
O=C(c1ccc2cccnc2n1)N(Cc1ccsc1)CC1CCCO1 (centres undefined) | -29.46
O=C(CC1CCCC1)N1CC[C@H]2[C@H]1CCN2c1nncs1.O=C(O)C(F)(F)F | 10.49
CN(C)C(=O)CN(C)C(=O)c1cccn1CCc1ccccc1 | -9.709
O=S(=O)(CCO)Cc1ccc(OCC(F)(F)F)cc1 | 1.249
Cc1[nH]ccc1C(=O)N[C@H]1CN(CCO)C[C@@H]1C1CC1 | -10.03
Cc1cc(-n2cnnn2)n2ncnc2n1 | 118.9
CN(C(=O)CCOc1ccccc1)C1CCN(CC2CCOC2)CC1 (centres undefined) | -10.27
Cc1ncoc1C(=O)N1CC[C@@H](O)[C@@H](O)[C@H](N2CCC(F)(F)CC2)C1 | 142
CSc1ccc(CNCCS(=O)(=O)N2CCOCC2)cc1 | -30.29
Cc1ccc2nc(C3CCCN3Cc3nnc(C)s3)[nH]c2c1 (centres undefined) | -155.9
CCS(=O)(=O)c1ccc2oc([C@H]3CCN(Cc4ccccn4)C3)nc2c1 | -4.332
COCCN1C[C@H]2CN(C(=O)NCc3ccccc3)CCN2C1=O | 8.785
CCN(Cc1nccn1C)C(=O)c1ccc(NCC(C)C)nc1 | -32.37
O=C1NCCN1CCNCC1(O)CCCN(CCC2CCCCC2)C1=O (centres undefined) | -3.271
Cc1nc(N2CCCC2C(=O)NC(C)(C)CO)nc2ccccc12 (centres undefined) | -14.27

Structure (SMILES) | Percent Effect [%]
CC(C)CC(=O)N1CCN(Cc2cc(-c3ccncc3)nn2C)CC1 | 111
Cc1ccc(C(=O)N[C@H]2CN(CCO)C[C@@H]2C2CC2)cc1Cl | 4.454
CC(C)N1CCC(c2cc(C(F)(F)F)n3ccnc3n2)CC1 | 75.91
Cc1ncccc1NC(=O)C1=NOC2(CCN(Cc3nccs3)C2)C1 (centres undefined) | 10.83
Cn1ccnc1CN1C[C@@H](CN2CCCCC2)[C@@H](CO)C1 | -0.1943
COc1cc(C(=O)N2CCCC(CNS(C)(=O)=O)C2)cc(OC)c1C (centres undefined) | 0.06204
CC(C)N1CCC(C(=O)N2CCC(C(O)c3nccn3C)CC2)CC1 (centres undefined) | 119.5
O=C(CSCC1CC1)N1CCc2[nH]nc(COc3ccccc3)c2C1 | 108.9
Cn1cccc1C(=O)NCc1cn2c(n1)CN(Cc1ccccn1)CC2.O=C(O)C(F)(F)F.O=C(O)C(F)(F)F | -5.455
C1CCC(CNC2CCSCC2)(N2CCOCC2)CC1 | -18.78
Cc1[nH]nc(CCC(=O)N2CCc3c(nc[nH]c3=O)C2)c1C | 104.7
CNc1cccc(C2CCCN(C(=O)c3ccncc3)C2)n1 (centres undefined) | -7.86
CC(NC(=O)NC1CCN(Cc2ccccn2)CC1)c1ccco1 (centres undefined) | 5.238
Cc1ccc(CN2CC[C@H]3OCC[C@@]3(COCC(=O)N(C)C)C2)s1.O=C(O)C(F)(F)F | -46.75
Cc1ccc(NC(=O)N2CCOC(C)(c3cnn(C)c3)C2)c(C)c1 (centres undefined) | 16.86
CCCNc1ncc(-c2cc(C3CC3)nc(N)c2C#N)cn1 | 97.87
Cn1c(Cn2ccnc2)nnc1C1CCN(C(=O)c2ccccn2)CC1 | 107.7
O=C(c1cccs1)N1CCC2(CC1)CC(Oc1ccccc1)CO2 (centres undefined) | 6.178
O=C(O)c1cc(-c2cccnc2)cc(S(=O)(=O)N2CCCCCC2)c1 | -2.874
COc1ccc(S(=O)(=O)N2C[C@H](OC)[C@]3(CCCO3)C2)cc1 | 124.9
CN(C)C(=O)Cc1ccccc1NCc1cc(C#N)ccc1F | 6.834
c1ncn(Cc2nnc(C3CCN(C4CCOCC4)CC3)n2C2CC2)n1 | -14.43
Cc1cc(C2CCCN2C(=O)CN2CC3(CCNCC3)OC2=O)on1 (centres undefined) | 8.935
Cc1cccc(CN2CCC3(CCCN(C(=O)c4ccsc4)C3)C2=O)n1.O=C(O)C(F)(F)F (centres undefined) | -5.258

Reference: ChEMBL document CHEMBL3988442, “University of Dundee, Small-Polar-MMV Screening Library” (2021)
